Measurements reported in PubChem BioAssay.
Activity calls are given as the source filed them.

How the values were obtained:
[1] = binders of probe aFSTL3 on microarray, primary screen, stem cell growth factor project, biochemical, small-molecule microarray, fluorescence 635/667 (AID 1064); settings: higher = more signal;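 also: measures binding of the biotinylated anti-FSTL3 antibody to printed compounds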
[2] = binders from COS7 lysate, DM2A8 probe, primary screen, torsin A project, cell lysate, small-molecule microarray, fluorescence 635/667 (AID 1065); settings: higher = more signal, COS7 lysate expressing mutant human TOR1A
[3] = binders of probe aFGF2 on microarray, primary screen, stem cell growth factor project, biochemical, small-molecule microarray, fluorescence 635/667 (AID 1067); settings: higher = more signal;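 also: measures binding of biotinylated aFGF2 protein to printed compounds on slides; z-score merges feature fluorescence and signal-to-noise across triplicate slides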
[4] = binders of probe aFGF10 on microarray, primary screen, stem cell growth factor project, biochemical, small-molecule microarray, fluorescence 635/667 (AID 1071); settings: higher = more signal;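 also: score merges 667 nm spot intensity and signal to noise from triplicate slides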
[5] = target: Neurogenic locus notch homolog protein 2 (Homo sapiens) (UniProt Q04721); assay: Notch2 binders on small-molecule microarrays, primary screen, biochemical, small-molecule microarray, 635 nm fluorescence, stem cell growth factors (AID 1073); settings: Notch2 binding, higher = more signal
[6] = target: Pro-neuregulin-1, membrane-bound isoform (Homo sapiens) (UniProt Q02297); assay: NRG1 binders on small-molecule microarrays, primary screen, psychiatric disease protein project, biochemical, small-molecule microarray, fluorescence 635/667 (AID 1075); settings: NRG1 binding, 635 nm fluorescence, higher = more signal;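 also: score combines 667 nm spot fluorescence with signal to noise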
[7] = test system: Neuregulin-1 EGF-like domain; assay: binders of neuregulin-1 EGF-like domain, primary screen, biochemical, small-molecule microarray, 635 nm fluorescence (AID 1081); settings: small-molecule microarray binding, higher = more signal;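 also: binding of the protein to compounds printed on small-molecule microarray slides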
[8] = FRG1 promoter luciferase signal modulators, primary screen, FRG1 inhibition for FSHD, cell-based, C2C12 myotubes, firefly/Renilla luciferase, luminescence (AID 1084); settings: higher = more signal, called active from +8 up or from −8 down
[9] = binders of probe aFST on microarray, primary screen, stem cell growth factor project, biochemical, small-molecule microarray, fluorescence 635/667 (AID 1086); settings: higher = more signal;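 also: score merges 667 nm fluorescence with signal-to-noise of each printed compound spot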
[10] = binders of probe aHhip on microarray, primary screen, stem cell growth factor project, biochemical, small-molecule microarray, fluorescence 635/667 (AID 1087); settings: higher = more signal;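 also: score merges spot fluorescence at 667nm with spot signal to noise ratio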
[11] = test system: PRMT1 (protein arginine N-methyltransferase 1); assay: PRMT1 binders on small-molecule microarrays, primary screen, biochemical, small-molecule microarray, 635 nm fluorescence (AID 1088); settings: small-molecule microarray binding, higher = more signal;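 also: binding of Prmt1 protein to compounds spotted on small-molecule microarray slides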
[12] = yeast growth modulation, basal conditions, primary screen, YJM789 clinical isolate, OD600, 24 h (AID 1089);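 also: growth of clinical yeast isolate S. cerevisiae YJM 789 seeded 1000 cells per well; test concentration not given here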; settings: S. cerevisiae YJM789 growth, higher = more signal, called active from +8 up or from −8 down
[13] = fission yeast growth modulation, primary screen, strain 972, OD600, 24 h, no modulator (AID 1090);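 also: basal condition with compound alone and no growth modifier present; test concentration not given here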; settings: S. pombe 972 growth, higher = more signal, called active from +8 up or from −8 down
[14] = S. cerevisiae growth modulation with rapamycin, primary screen, strain BY4716, OD600, 96 h (AID 1091); settings: higher = more signal, called active from +8 up or from −8 down; also: test concentration not given here
[15] = target: Torsin-1A-interacting protein 2 (Homo sapiens) (UniProt Q8NFQ8); assay: LULL1 binders on small-molecule microarray, primary screen, cell lysate, human LULL1 lysate, 635/667 nm fluorescence (AID 1092); settings: hLULL1 lysate binding, 635 nm fluorescence, higher = more signal;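 also: probe is lysate of COS7 cells overexpressing human LULL1; score merges per-feature 667 nm fluorescence with signal-to-noise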
[16] = E. coli growth modulation, two-sided OD650, primary screen, E. coli filamentation project, strain DRC41, 24 h (AID 1093); settings: OD650, 24 h, higher = more signal, called active from +8 up or from −8 down;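 also: MC1000 strain lacking acrAB efflux and sulA so SOS filamentation is blocked; test concentration not given here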
[17] = small-molecule microarray binders of probe aLefty2, primary screen, biochemical, biotinylated probe, 635/667 nm fluorescence (AID 1094); settings: higher = more signal;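 also: score merges spot fluorescence near 667 nm with spot signal-to-noise ratio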
[18] = test system: Noggin (protein binding on small-molecule microarray); assay: Noggin binders on small-molecule microarray, primary screen, biochemical, 635/667 nm fluorescence (AID 1095); settings: 635 nm fluorescence, higher = more signal;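 also: score merges 667 nm feature fluorescence with signal to noise over triplicate slides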
[19] = target: Neurogenic locus notch homolog protein 3 (Homo sapiens) (UniProt Q9UM47); assay: NOTCH3 binders on small-molecule microarray, primary screen, biochemical, 635/667 nm fluorescence (AID 1096); settings: NOTCH3 binding, 635 nm fluorescence, higher = more signal
[20] = small-molecule microarray binders of probe aEGFR, primary screen, biochemical, biotinylated probe, 635/667 nm fluorescence (AID 1097); settings: higher = more signal;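 also: probe is a biotinylated anti-EGFR antibody binding compounds printed on slides; score combines fluorescence near 667 nm and signal to noise of each spot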

Neurogenic locus notch homolog protein 3 (Homo sapiens), sequence (Q9UM47 whole entry, looked up): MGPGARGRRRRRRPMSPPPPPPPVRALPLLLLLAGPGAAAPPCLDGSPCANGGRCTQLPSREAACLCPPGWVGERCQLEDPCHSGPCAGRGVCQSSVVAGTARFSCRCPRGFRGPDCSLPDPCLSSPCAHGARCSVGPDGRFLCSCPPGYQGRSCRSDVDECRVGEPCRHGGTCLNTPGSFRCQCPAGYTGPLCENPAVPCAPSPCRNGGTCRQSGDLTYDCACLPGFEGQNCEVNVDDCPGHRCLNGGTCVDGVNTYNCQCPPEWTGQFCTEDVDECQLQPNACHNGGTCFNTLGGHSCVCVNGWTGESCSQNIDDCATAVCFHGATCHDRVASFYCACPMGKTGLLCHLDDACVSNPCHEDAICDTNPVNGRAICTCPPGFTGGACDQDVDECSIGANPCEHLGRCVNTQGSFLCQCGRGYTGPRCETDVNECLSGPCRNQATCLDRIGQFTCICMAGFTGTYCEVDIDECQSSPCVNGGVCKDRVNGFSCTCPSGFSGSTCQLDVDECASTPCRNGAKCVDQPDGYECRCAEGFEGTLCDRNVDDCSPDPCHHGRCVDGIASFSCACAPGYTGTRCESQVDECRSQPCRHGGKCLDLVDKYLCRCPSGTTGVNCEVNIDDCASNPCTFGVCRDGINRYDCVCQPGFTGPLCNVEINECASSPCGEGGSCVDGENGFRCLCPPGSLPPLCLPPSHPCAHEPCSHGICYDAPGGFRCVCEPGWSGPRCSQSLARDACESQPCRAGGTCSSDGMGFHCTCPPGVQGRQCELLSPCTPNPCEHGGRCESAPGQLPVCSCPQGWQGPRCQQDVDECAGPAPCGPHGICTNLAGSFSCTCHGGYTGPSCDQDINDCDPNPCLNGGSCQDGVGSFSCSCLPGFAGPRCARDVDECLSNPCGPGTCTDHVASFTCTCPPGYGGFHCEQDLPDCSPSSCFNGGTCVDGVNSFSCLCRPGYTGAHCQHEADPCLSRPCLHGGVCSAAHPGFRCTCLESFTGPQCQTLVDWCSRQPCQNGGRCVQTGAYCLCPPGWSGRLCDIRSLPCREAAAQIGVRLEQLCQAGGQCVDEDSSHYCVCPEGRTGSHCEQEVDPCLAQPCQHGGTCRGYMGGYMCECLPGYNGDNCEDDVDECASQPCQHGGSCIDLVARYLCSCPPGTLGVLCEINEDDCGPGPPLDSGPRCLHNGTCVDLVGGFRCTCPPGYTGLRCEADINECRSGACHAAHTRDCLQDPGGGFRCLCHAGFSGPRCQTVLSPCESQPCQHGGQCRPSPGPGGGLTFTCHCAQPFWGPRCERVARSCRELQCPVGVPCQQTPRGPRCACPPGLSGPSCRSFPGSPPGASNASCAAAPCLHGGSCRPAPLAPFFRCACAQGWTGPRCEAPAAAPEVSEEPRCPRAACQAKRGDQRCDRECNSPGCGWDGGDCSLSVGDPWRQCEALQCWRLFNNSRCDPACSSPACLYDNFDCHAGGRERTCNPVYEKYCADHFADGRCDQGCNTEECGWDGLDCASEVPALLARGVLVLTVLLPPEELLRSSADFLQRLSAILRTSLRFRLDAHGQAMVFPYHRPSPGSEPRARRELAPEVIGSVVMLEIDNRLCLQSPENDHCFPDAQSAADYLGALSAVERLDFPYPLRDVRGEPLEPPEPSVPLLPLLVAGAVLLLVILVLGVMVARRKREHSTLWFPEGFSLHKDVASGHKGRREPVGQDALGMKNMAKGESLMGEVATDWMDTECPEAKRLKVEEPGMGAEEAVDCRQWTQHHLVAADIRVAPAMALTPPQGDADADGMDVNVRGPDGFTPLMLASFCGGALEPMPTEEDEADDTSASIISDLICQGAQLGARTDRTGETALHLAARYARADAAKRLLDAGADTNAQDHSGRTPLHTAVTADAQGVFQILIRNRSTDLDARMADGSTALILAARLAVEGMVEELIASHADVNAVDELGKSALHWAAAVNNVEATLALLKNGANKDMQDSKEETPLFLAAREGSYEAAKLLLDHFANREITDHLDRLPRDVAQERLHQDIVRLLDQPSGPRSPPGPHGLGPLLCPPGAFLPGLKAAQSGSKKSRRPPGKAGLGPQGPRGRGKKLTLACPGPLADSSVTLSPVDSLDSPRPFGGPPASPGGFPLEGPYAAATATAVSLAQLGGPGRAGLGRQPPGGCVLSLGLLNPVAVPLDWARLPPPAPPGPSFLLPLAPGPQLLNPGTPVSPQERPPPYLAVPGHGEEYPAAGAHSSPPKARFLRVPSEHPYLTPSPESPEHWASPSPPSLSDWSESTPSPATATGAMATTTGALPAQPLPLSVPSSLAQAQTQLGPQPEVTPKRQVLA
Pro-neuregulin-1, membrane-bound isoform (Homo sapiens), sequence (Q02297 whole entry, looked up, the tested form may be a part, canonical isoform): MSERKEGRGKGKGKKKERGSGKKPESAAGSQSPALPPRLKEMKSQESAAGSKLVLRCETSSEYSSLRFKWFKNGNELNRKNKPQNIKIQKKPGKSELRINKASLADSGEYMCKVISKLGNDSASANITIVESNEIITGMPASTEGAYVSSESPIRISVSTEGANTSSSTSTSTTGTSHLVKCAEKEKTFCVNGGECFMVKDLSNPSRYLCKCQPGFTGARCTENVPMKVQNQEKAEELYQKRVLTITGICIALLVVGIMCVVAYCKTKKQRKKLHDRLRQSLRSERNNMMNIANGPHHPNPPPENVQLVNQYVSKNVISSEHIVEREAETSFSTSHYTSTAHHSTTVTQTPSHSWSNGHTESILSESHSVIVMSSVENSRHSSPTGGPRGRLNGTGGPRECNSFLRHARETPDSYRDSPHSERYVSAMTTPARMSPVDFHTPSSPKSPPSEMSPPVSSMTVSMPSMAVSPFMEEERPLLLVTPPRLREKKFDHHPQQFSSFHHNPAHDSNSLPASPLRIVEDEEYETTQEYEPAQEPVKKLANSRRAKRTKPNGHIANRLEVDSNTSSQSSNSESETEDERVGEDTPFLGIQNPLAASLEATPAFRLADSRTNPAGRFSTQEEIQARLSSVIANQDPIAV
Torsin-1A-interacting protein 2 (Homo sapiens), sequence (Q8NFQ8 whole entry, looked up): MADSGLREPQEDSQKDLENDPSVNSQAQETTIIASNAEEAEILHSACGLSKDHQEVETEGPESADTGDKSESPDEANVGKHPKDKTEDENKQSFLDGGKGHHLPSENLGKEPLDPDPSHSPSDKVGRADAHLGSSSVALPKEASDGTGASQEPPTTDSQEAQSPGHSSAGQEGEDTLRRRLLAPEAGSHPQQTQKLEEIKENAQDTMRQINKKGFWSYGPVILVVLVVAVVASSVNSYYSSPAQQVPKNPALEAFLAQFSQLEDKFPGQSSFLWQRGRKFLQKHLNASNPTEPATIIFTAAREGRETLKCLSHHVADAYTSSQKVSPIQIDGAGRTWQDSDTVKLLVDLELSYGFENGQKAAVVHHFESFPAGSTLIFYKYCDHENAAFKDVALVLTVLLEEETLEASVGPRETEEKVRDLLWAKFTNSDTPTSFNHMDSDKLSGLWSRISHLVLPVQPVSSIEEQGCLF

SMILES	composite z-score [1]	composite z-score [2]	composite z-score [3]	composite z-score [4]	composite z-score [5]	composite z-score [6]	composite z-score [7]	z-score [8]	composite z-score [9]	composite z-score [10]	composite z-score [11]	z-score [12]	z-score [13]	z-score [14]	composite z-score [15]	z-score [16]	composite z-score [17]	composite z-score [18]	composite z-score [19]	composite z-score [20]
COCCOC(=O)N1C(=O)[C@@]2(c3ccccc31)[C@H](c1ccc(O)cc1)N1[C@H](c3ccccc3)[C@H](c3ccccc3)OC(=O)[C@H]1[C@@H]2C(=O)Nc1nc2ccccc2s1	0.161	0.912	-0.0441	0.175	1.16	1.38	1.11	-0.929 (inactive)	0.5	0.0139	1.31	1.35 (inactive)	0.396 (inactive)	1.75 (inactive)	1.94	1.31 (inactive)	0.201	0.734	1.09	0.0432
COC(=O)C(CC#Cc1ccc2c(c1)[C@]1(C(=O)N2)[C@H](C(=O)Nc2nc3ccccc3s2)[C@H]2C(=O)O[C@H](c3ccccc3)[C@H](c3ccccc3)N2[C@@H]1c1ccc(O)cc1)C(=O)OC	-0.485	0.919	0.0495	0.621	1.33	1.37	1.36	1.28 (inactive)	0.688	-0.0618	1.55	0.424 (inactive)	0.301 (inactive)	0.746 (inactive)	2.82	-1.05 (inactive)	-0.0258	0.709	1.03	0.221
O=C1C2C=CC(C(O)c3cccc4ccccc34)N(Nc3ccccc3F)C2C(=O)N1c1ccccc1 (stereo not given)	0.154	-0.371	-0.0209	0.64	1.67	1.27	1.23	0.856 (inactive)	1.23	-0.0672	1.54	0.0692 (inactive)	0.865 (inactive)	1.01 (inactive)	3.69	-0.316 (inactive)	0.13	0.0926	1.12	0.222
O=C1NC(=O)C2C1C=CC(C(O)c1cc(C(F)(F)F)cc(C(F)(F)F)c1)N2Nc1ccccn1 (stereo not given)	-0.119	0.134	-0.0524	0.121	0.312	0.969	1.03	0.589 (inactive)	0.138	-0.0726	0.463	0.307 (inactive)	1.19 (inactive)	-0.697 (inactive)	1.21	-1.02 (inactive)	0.05	0.159	0.429	-0.129
C#C[C@H](O[Si](C#Cc1ccc(Oc2ccccc2)cc1)(C(C)C)C(C)C)c1ccccc1	-0.247	1.27	-0.0613	0.853	1.25	0.206	0.801	0.297 (inactive)	0.315	-0.0994	1.23	-0.824 (inactive)	-19.1 (active)	-0.42 (inactive)	1.02	-0.547 (inactive)	-0.0666	0.531	0.185	-0.0286
CCCC[C@H]1OB(O)C[C@H]2C1=C(COC)C[C@H]1C(=O)N(C)C(=O)[C@H]12	-0.441	0.49	-0.144	0.18	0.364	-0.149	0.6	0.0329 (inactive)	0.106	-0.15	-0.15	-0.937 (inactive)	-0.775 (inactive)	-0.635 (inactive)	0.0079	-0.908 (inactive)	-0.157	1.08	0.769	-0.139
C=C(CCCC)C(=O)CC[C@@H](OC(=O)c1ccccc1-c1ccccc1C(=O)O)c1ccc(OCCO)cc1	-0.281	0.358	-0.128	0.826	-0.278	0.529	0.562	-0.109 (inactive)	0.135	0.011	1.53	-0.848 (inactive)	-1.57 (inactive)	-1.2 (inactive)	0.259	0.502 (inactive)	-0.0272	0.931	0.462	-0.0767
CCCC[C@@H]1C[C@H]1[C@@H](NC(=O)c1ccccc1)c1ccc(C(=O)OC)cc1	1.37	-0.0965	-0.0273	-0.282	-0.547	-0.273	-0.544	0.191 (inactive)	-0.303	0.35	-0.406	-1.24 (inactive)	-11.2 (active)	-2.61 (inactive)	0.0062	-1.13 (inactive)	0.285	0.894	-0.544	-0.224
COc1ccc([Si](C)(C)[C@H]2[C@H](CCO)O[C@@]3(C(=O)N(Cc4ccc(N(C=O)c5ccccc5)cc4)c4ccccc43)[C@@H]2C)cc1	-0.151	-0.177	-0.0602	0.143	-0.285	0.799	0.606	-4.11 (inactive)	-0.267	-0.249	0.258	1.09 (inactive)	0.302 (inactive)	25.2 (active)	1.12	0.759 (inactive)	-0.107	0.0352	0.033	-0.162
COC(=O)[C@@]1(Cc2ccc(F)cc2)[C@H]2c3cc(C(=O)N4CCCC4)n(Cc4ccc(S(C)(=O)=O)cc4)c3C[C@H]2CN1C(=O)c1ccccc1	0.635	-0.266	0.29	0.983	1.55	1.88	0.859	-0.205 (inactive)	2.09	-0.0169	-0.0384	-0.13 (inactive)	0.365 (inactive)	1.48 (inactive)	3.29	-1.02 (inactive)	0.267	-0.771	1.02	0.123
